TRHR agonist: agonists of human TRH receptor | P34981 | TRHR cells, calcium flux fluo-8, FDSS agonist mode | activation, % at 2 µM | hit rate 0.18% among 360,000; further: 0% is about no effect
Target sequence (P34981 whole entry, looked up): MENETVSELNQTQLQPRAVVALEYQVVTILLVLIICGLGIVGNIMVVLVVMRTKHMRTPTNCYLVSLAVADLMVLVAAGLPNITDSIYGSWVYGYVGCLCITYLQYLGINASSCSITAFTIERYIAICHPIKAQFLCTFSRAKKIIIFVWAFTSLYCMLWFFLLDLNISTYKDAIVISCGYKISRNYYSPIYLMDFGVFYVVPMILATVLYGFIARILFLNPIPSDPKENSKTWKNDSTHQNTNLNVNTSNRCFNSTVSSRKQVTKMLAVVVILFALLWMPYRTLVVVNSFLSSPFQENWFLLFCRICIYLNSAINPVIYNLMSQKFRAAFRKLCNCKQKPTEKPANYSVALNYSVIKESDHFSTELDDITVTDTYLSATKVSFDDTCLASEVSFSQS
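Fluo-8-loaded TRHR cells; 10 s baseline, compound added, kinetic Ca2+ fluorescence read 1/s, agonist mode.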
D1 antag: human D1 dopamine receptor antagonism; HEK293 TREx D1 cells, calcium flux, dopamine EC80; stronger effect = lower value; activity change, negative = inhibition, % at 10 µM; hit rate 3.2% among 360,000; in the data active means activity change below about -30%; further: on the % scale 0 is the no-effect control and ±100 the full control effect
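Cells carrying a force-coupled, tetracycline-inducible human D1 receptor report calcium flux. Each well gets a 10 s baseline, compound with 180 s monitoring, then an EC80 dopamine stimulus with a second 180 s kinetic read.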
D1 ag: human D1 receptor agonism; P21728; hit rate 1% among 360,000; AID 504660; activation, % at 2 µM; HEK293 T-REx D1 cells, calcium flux, agonist mode; further: 0% is about no effect
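Inducible HEK293 T-REx D1 cells, force-coupled to calcium signalling, were plated at 4000 cells/well with tetracycline and held overnight at 30 C. After no-wash calcium dye loading, compound-evoked calcium rise over 180 s flagged agonists.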
D1 PAM: enhances dopamine response at the human D1 receptor. HEK293 TREx D1 cells, calcium flux, dopamine EC20 potentiation. potentiation, % at 10 µM. P21728. hit rate 0.036% among 360,000. AID 504651; in the data active means potentiation above about 30%; further: 0% is about no effect
GRP78 ERSR act: induces the endoplasmic reticulum stress response in human glioma cells | Potency, µM, inactives show top-dose activation, most hits filed as activators | hit rate 0.02% among 420,000 | AID 602332 | U87-MG GRP78 promoter luciferase reporter, 16 h; active means well fitted activation curve with a large enough effect; inconclusive means small, poorly fitted or top-dose-only effect; inactive means no such curve, though single readings can be large or run the other way; further: potency means the concentration at half of the fitted maximal effect; series mostly up to about 76 µM; % of control where 0% means no effect; nearly all actives have a fitted effect of over 35% in size
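Stably transfected U87-MG glioma cells carrying a GRP78-based luciferase sensor; 16 h compound incubation. Luminescence end-point read 10 min after Bright-Glo addition at room temperature.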
TRHR enhancer: allosterically enhances the human TRH receptor | AID 493056 | P34981 | enhancement, % at 2 µM | hit rate 0.66% among 360,000 | TRHR cells, fluo-8 calcium fluorescence, EC20 TRH enhancement; in the data active means enhancement above about 30%; further: 0% is about no effect
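TRHR-expressing cells loaded with fluo-8 calcium dye were read kinetically (ex 480/em 530) during compound addition, then stimulated with an EC20 of TRH (10 nM final). Enhancement of the Gq-mediated intracellular calcium response was scored.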
An asterisk follows results filed as active; ? = inconclusive; / = not tested or not shown; ! = not confirmed by another sample. Compounds with a hit are over-represented: about 4% of the library has one in this group of screens. Unless noted, no stated cut-off is given here; in the data, active means activation above about 30%; inactive means the rest.

SMILES	TRHR agonist	D1 antag	D1 ag	D1 PAM	GRP78 ERSR act	TRHR enhancer
CCC(=O)c1ccccc1OCCN1CCN(Cc2ccccc2)CC1	-0.2	-17.3	3.0	3.3	-2.0%	-0.2
O=C(NCCc1ccccn1)c1cccc(S(=O)(=O)N2CCc3ccccc32)c1	-0.9	-35.6*	8.6	-3.0	-2.8%	2.0
O=S(=O)(c1ccc2c(c1)OCCO2)N1CCN(c2ncnc3sccc23)CC1	-0.5	-31.7*	12.6	-3.9	-4.3%	-7.0
CC(=O)NC(CC(=O)OCC(=O)c1c(N)n(CC(C)C)c(=O)n(C)c1=O)c1ccccc1 (configuration not stated)	0.1	3.0	-0.3	-0.9	-3.7%	4.1
CC1(C)CC(=O)C2=C(C1)Nc1ccccc1NC2	-1.0	-50.6*	-0.3	-4.9	-2.5%	-1.0
CCC(C)NC(=O)CSc1nc(-c2ccc(F)cc2)cc(C(F)(F)F)n1 (configuration not stated)	-1.0	-3.5	1.6	-4.9	2.4%	10.5
Cc1nc(/C(N)=N/OC(=O)c2ccc(Cl)cc2)c(C(F)(F)F)o1	-0.7	-34.9*	-0.6	-0.8	4.4%	-4.9
O=C(Nc1ccc(O)cc1)/C(=C\C=C\c1ccccc1)NC(=O)c1ccccc1	0.2	-31.9*	2.0	3.6	-2.0%	1.6
O=S(=O)(NCC1CCCO1)c1ccc2c(c1)OCCO2 (configuration not stated)	0.6	12.5	-2.5	-2.6	-2.0%	1.6
CCOc1nc(Nc2ccc([N+](=O)[O-])cc2)nc(NC(C)(C)C)n1	0.3	-3.8	1.3	-9.1	-2.8%	-4.9
CCCCn1c(NC(=O)c2ccccc2Cl)c(C#N)c2nc3ccccc3nc21	2.5	-39.3*	16.5	-10.2	7.3%	7.9
COC(=O)CCn1c(C)cc(C(=O)COc2ccccc2C(N)=O)c1C	0.5	-55.9*	19.4	-8.0	-1.5%	23.0
CNc1snc(C)c1C(=O)OCC(=O)N(C)c1ccccc1	1.5	17.8	4.3	6.1	-1.2%	5.8
CN(C)c1ccc(/C=C/c2nc3ccccc3c(=O)n2-c2ccc(C(=O)O)cc2)cc1	120.5*	2.1	102.1*	-5.1	0.0%	30.1*
Clc1cccc(C2Nc3cccc4cccc(c34)N2)c1Cl	-0.2	-35.8*	2.0	-12.2	-6.4%	-11.2
COc1ccc(NC(=O)Cn2c(=O)n(Cc3ccccc3)c(=O)c3sc4ccccc4c32)cc1	0.8	-30.3*	2.8	2.0	-1.4%	35.5*
O=C1CCCC(NCCCCCCNC2=C([N+](=O)[O-])C(=O)CCC2)=C1[N+](=O)[O-]	0.0	-92.0*	0.4	-4.5	-4.4%	4.9
CCCCOC(=O)c1ccc(NC2=NS(=O)(=O)c3ccccc32)cc1	0.2	-43.4*	1.5	-2.9	-1.7%	1.4
CC(C)OCC(O)CN1CCC(Cc2ccccc2)CC1 (configuration not stated)	-0.1	-1.6	-0.4	2.4	-3.7%	1.7
CCCCN(CC)C(=O)Cc1ccccc1OC	-0.7	-5.0	0.9	0.7	-0.8%	-5.5
COc1ccc(OC)c(NC(=O)NCCN2CCN(c3ccccc3)CC2)c1	-0.4	-54.1*	9.4	-6.8	1.1%	2.7
Cc1ccc(Cn2ccsc2=NC(=O)COC(=O)c2ccc(O)cc2O)cc1	0.1	-23.2	11.5	1.8	1.3%	5.1
COc1ccc(-c2ccc3oc(-c4ccc(OC)cc4)c(C#CCO)c3c2)cc1	/	/	/	/	-5.1%	/
COc1ccc(CNc2nc(-c3ccoc3)nc3ccccc23)c(OC)c1	/	/	/	/	-2.3%	/
COc1ccccc1C(=O)Nc1ccc(S(=O)(=O)N2CCN(C)CC2)cc1	/	/	/	/	-2.3%	/
CC(C)N1CCc2c(sc(NC(=O)c3ccc(S(=O)(=O)N4CCc5ccccc54)cc3)c2C(N)=O)C1	23.7	6.4	32.1*	-2.9	-11.4%	-2.0
Cc1ccc(C(=O)CSc2nnc(COc3cccc(C)c3)o2)cc1	0.2	-23.2	5.9	3.1	-5.8%	-9.2
O=C(Nc1cccc(O)c1)c1cc(-c2cccs2)on1	0.7	-38.1*	9.0	-8.5	-5.6%	8.7
CCOc1ccc(N2C(=O)Nc3ccccc3C2(O)C(=O)NCc2ccc(OC)cc2)cc1 (configuration not stated)	0.0	-0.8	2.9	0.0	-2.9%	-1.8
